In PubChem BioAssay AID950 (NMMLSC, 2007):
The campaign covered roughly 190,000 compounds. About 120 (0.063%) were called active. The list comes from a sample in which actives are over-represented; it also holds similar structures and randomly drawn compounds. Unmarked numbers belong to inactive results. Rule as the data show it: active = inhibition above about 40%; inconclusive = no clear call, values can overlap the other calls; inactive = below that.

Each molecule was assayed against Apoptosis regulator Bcl-2 (Homo sapiens) (UniProt P10415) (assay: inhibitors of Bim-Bcl-2 binding, primary screen, biochemical, multiplexed, human Bcl-2 family (AID 950;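 also: 0% = no compound wells with probe peptide and 100% = reference peptide inhibitor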)). Conditions: Bead-based flow cytometry, Bim peptide-Bcl-2 binding; at 10 µM; active compounds read high.
Sequence of Apoptosis regulator Bcl-2 (Homo sapiens) (P10415 whole entry, looked up): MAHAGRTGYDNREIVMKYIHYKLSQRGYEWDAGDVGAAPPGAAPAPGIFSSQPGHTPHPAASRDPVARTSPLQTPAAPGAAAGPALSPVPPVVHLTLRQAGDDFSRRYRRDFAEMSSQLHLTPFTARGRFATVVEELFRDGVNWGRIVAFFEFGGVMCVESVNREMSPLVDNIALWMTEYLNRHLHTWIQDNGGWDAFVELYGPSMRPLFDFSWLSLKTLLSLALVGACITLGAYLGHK

Row | SMILES | inhibition [%]
1 | CCOc1ccc(NC(=O)CC2C(=O)N(c3ccccc3)C(=O)N2CCOC)cc1 (stereo not drawn) | 1
2 | CCC1CCCCN1S(=O)(=O)Cc1ccccc1Cl (stereo not drawn) | 1
3 | CC12CN(NC(=O)c3ccc(Cl)cc3)C3(C#N)CC1CCC23C (stereo not drawn) | 0
4 | O=C(CSc1ccc(-c2ccc(F)cc2)nn1)Nc1ccc2c(c1)OCCO2 | -6
5 | C/C(=N\NC(=O)c1cccnc1)c1ccc(-n2ccnc2)cc1 | -4
6 | CC(=O)c1cc(C#N)c(N2CC(C)OC(C)C2)nc1C (stereo not drawn) | -4
7 | CC(O)c1nc2ccccc2n1Cc1ccc([N+](=O)[O-])cc1 (stereo not drawn) | -5
8 | CS(=O)(=O)N(Cc1ccccc1Cl)c1ccc(C(=O)NCc2cccnc2)cc1 | -4
9 | Clc1ccc(CSc2nnc(/C=C/c3ccccc3)o2)c(Cl)c1 | -8
10 | O=C(O)Cc1ccc(NCc2ccccc2Cl)cc1 | -3
11 | CCN1CCc2nc(NC(=O)c3cc(F)c(F)cc3Cl)sc2C1 | -5
12 | COc1ccc(Cl)cc1NC(=O)COC(=O)C(CC(C)C)N1C(=O)C2CC=CCC2C1=O (stereo not drawn) | -9
13 | O=C(O)CCCCCNc1ncnc2ccc(Br)cc12 | 3
14 | COc1cccc(CN(C)CC(=O)NCc2ccccc2Cl)c1OC | 0
15 | COc1ccc(C(=O)C2CCCN(Cc3cccn3-c3ccccn3)C2)c(C)c1 (stereo not drawn) | 0
16 | CC1(C)C(c2cccs2)=[N+]([O-])C2(CCCCC2=O)N1O (stereo not drawn) | -5
17 | Cc1cccc(-c2nc3ccccc3c(=O)n2NC(=O)Cc2ccc(Cl)cc2)c1 | -11
18 | CC(CC(=O)C1C(C)C=CCC1(C)C)NNC(N)=O (stereo not drawn) | -3
19 | Cc1cccc(Nc2nc3c(S(=O)(=O)c4ccccc4)nnn3c3ccccc23)c1C | 0
20 | O=C(c1ccc(N2CCOCC2)c([N+](=O)[O-])c1)N1CCN(S(=O)(=O)c2cccs2)CC1 | 0
21 | Cc1ccnc(NC(=O)C(C)N2C(=O)c3ccccc3C2=O)c1 (stereo not drawn) | 0
22 | CC(=O)c1ccc(NC(=O)C(C)N(C)CC(=O)Nc2ccccc2Cl)cc1 (stereo not drawn) | 1
23 | Cn1c(=N)n(CC(O)c2cccs2)c2ccccc21 (stereo not drawn) | -1
24 | CCCc1cc(=O)[nH]c(SCc2cc(=O)oc3c(C)c(C)ccc23)n1 | -3
25 | COCCN(C(=S)Nc1ccccc1OC)C1CCN(C(C)C)CC1 | -1
26 | Cc1nnc(N/N=C/C2CC=CCC2)[nH]c1=O (stereo not drawn) | 2
27 | Cc1ccc(NC(=O)N2CCSc3ccccc32)cc1 | -1

Row | SMILES | inhibition [%]
28 | O=C(CN1CCN(c2ncccn2)CC1)Nc1ccccc1C(F)(F)F | -2
29 | Cn1cc(CCC(=O)N2CCCC(C(=O)c3ccc(C(C)(C)C)cc3)C2)cn1 (stereo not drawn) | -5
30 | C/C(=N\NC(=S)NC(C)C)c1ccc(C(C)(C)C)cc1 | -4
31 | O=C(COc1ccc(Cl)cc1)NCc1nnc(SCC(=O)NCC2CCCO2)o1 (stereo not drawn) | -2
32 | CN(C)CCOCCOc1ccc(Cl)c2ccccc12 | -7
33 | CCC(NC(=O)c1ccccc1NC(=O)c1ccccc1)C(=O)NNC(=O)CSc1nc2ccccc2o1 (stereo not drawn) | -6
34 | CC(C)=CCN1CCN(Cc2ccc(Oc3ncccn3)cc2)CC1CCO (stereo not drawn) | 1
35 | CCOc1ccc(NC(=S)N2CCCCCC2)cc1 | -6
36 | Nc1nnc(SCn2nnc3ccccc3c2=O)s1 | -5
37 | COc1ccc(C(CCN(Cc2ccc(OC)c(OC)c2)C(=O)CCl)c2ccccc2)cc1 (stereo not drawn) | -6
38 | O=C(Oc1c(-c2ccco2)oc2ccccc2c1=O)c1cccnc1 | -4
39 | CC(=O)N1CC(C)c2scc(C)[n+]2-c2ccccc21 (stereo not drawn) | 2
40 | COc1ccc(N2CCN(C(=O)C3CCN(S(=O)(=O)c4ccc(C)cc4)CC3)CC2)cc1 | 2
41 | O=C(N/N=C/c1ccccn1)c1ccc(S(=O)(=O)N2CCCCCC2)cc1 | 0
42 | Cc1ccc(-c2nc(C#N)c(NCCCn3ccnc3)o2)cc1 | -2
43 | O=C(NCc1ccncc1)C(=O)NCc1ccco1 | -1
44 | CC(C)c1ccc(C2C(C#N)=C(N)Oc3c2oc(CO)cc3=O)cc1 (stereo not drawn) | -2
45 | CCOc1ccc(-c2ccc(SCC(=O)N3CCOCC3)nn2)cc1 | -3
46 | CN(NC(=O)C1CC(=O)N(c2ccccc2)C1)C1=NS(=O)(=O)c2ccccc21 (stereo not drawn) | -2
47 | CN(c1ccccc1)c1nc(N)c([N+](=O)[O-])c(NCc2ccco2)n1 | -2
48 | CNC(=O)c1[nH]cnc1C(=O)N[C@@H](CC(C)C)C(=O)OCc1ccccc1 | -3
49 | COc1cccc(NC(=O)NCc2ccc(F)cc2)c1 | 0
50 | C=CS(=O)c1sc(Cl)c(N2CCOCC2)c1[N+](=O)[O-] (stereo not drawn) | 14
51 | CCOC(=O)Cn1nnnc1C | -3
52 | COc1ccc(NC(=S)Nc2ccc(S(N)(=O)=O)cc2)c(C)c1 | -4
53 | NS(=O)(=O)c1ccc(NC(=O)COC(=O)C2(c3ccc(F)cc3)CCCC2)cc1 | -9
